# Screening results deposited in PubChem by several laboratories.
# Most compounds without a hit are left out; they make up all but 2.9% or so of the library.
# Myeloid diff 2: myeloid differentiation induction; AID 624256; hit rate 1% among 360,000; calls only at 10 µM; ER-HoxA9 myeloid progenitors, lysozyme-GFP differentiation, flow cytometry;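 active means normalized GFP-positive differentiation at or above the plate's own cutoff, the solvent-only control mean plus 3 SD; inconclusive means no clear call, values can overlap the other calls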;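 further: cells exposed to compound for four days before flow analysis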
# ABHD5 PLIN5 PPI: blocks binding of human ABHD5 to perilipin-5; Q00G26+Q8WTS1; Split G. princeps luciferase complementation, luminescence, 4 h; inhibition, % at 4 µM; hit rate 0.78% among 360,000; AID 602281;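 active means inhibition above the mean inhibition across every tested compound plus 3 SD, cut at about 22% in these data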;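 further: 0% = DMSO only wells and the 100% control is not disclosed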
# Rtt109 HAT inh: C. albicans Rtt109 histone acetyltransferase inhibition | purified Rtt109/Vps75, ThioGlo CoA-SH fluorescence, 4 h | inhibition, % at 34.9 µM | hit rate 0.16% among 330,000 | AID 540336;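 active means inhibition of at least 50% in every replicate; inconclusive means best replicate reaches 50% inhibition but some replicates fall short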
# DAGLB inh: blocks human DAGLB lipase activity; AID 504411; HEK293T DAGLB membrane lysate, EnzChek fluorogenic substrate; inhibition, % at 5.17 µM; hit rate 0.059% among 340,000; in the data active means inhibition above about 34%;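 further: 0% = enzyme with vehicle and 100% = wells lacking enzyme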
# Cardio protect: protects H9c2 cardiomyocytes from peroxide injury; H2O2 injury protection, ATPLite, 2 h; protection from H2O2 cell death, % at 20 µM; hit rate 0.63% among 360,000; AID 588492;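 active means compounds giving at least 50% protection of heart cells from peroxide-induced death in the single-dose screen, raw or plate-pattern-corrected value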;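 further: 0% = DMSO wells with peroxide and 100% = DMSO wells without peroxide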
# HGIII-sPLA2 inh: Blocks human group III sPLA2 activity | inhibition, % at 12.2 µM | AID 743126 | hit rate 0.56% among 370,000 | QFRET BODIPY PC-A2 liposome hydrolysis, fluorescence | Q9NZ20;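 active means inhibition above mean plus 3 SD of compounds lying within the high and low control bounds, cut at about 19% in these data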;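 further: 0% = median of test compound wells and 100% = no enzyme DMSO wells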
# Target sequence (Q9NZ20 whole entry, looked up): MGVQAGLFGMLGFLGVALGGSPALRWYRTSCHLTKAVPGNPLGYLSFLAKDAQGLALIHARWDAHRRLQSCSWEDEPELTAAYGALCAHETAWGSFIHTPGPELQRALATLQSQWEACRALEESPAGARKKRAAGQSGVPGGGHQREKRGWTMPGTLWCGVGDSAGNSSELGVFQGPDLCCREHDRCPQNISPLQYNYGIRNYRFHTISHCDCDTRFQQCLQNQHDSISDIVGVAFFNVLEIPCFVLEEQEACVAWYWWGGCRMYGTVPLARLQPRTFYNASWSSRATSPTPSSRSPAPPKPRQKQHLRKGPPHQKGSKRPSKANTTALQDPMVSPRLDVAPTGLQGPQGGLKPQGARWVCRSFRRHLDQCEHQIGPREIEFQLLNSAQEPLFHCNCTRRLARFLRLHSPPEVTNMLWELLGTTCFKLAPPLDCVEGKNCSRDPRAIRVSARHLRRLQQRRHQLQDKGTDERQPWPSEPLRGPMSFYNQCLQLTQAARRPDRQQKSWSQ
# ABHD5 PLIN5 conf: confirmation of human ABHD5-PLIN5 interaction inhibitors. shares compounds with ABHD5 PLIN5 PPI. biochemical ABHD5-PLIN5 interaction, luminescence. inhibition, % at 4 µM. hit rate 67% among 2,200. AID 651612; in the data active means inhibition above about 23%;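 further: 0% = DMSO vehicle wells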
# HNF4 split-luc: counter-screen for ABHD5-PLIN5 inhibitors: HNF4 split-luciferase. shares compounds with ABHD5 PLIN5 PPI. HNF4 dimerization, luminescence, biochemical. inhibition, % at 4 µM. hit rate 77% among 2,200;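 active means mean inhibition across replicate wells exceeding the computed hit threshold, cut at about 13% in these data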;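 further: light from luciferase halves that rejoin when HNF4 fusion proteins dimerize; 0% = DMSO only wells and the 100% control is not given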
# Myeloid diff CP1: promotes myeloid progenitor differentiation. shares compounds with Myeloid diff 2. ER-HoxA9 myeloid progenitors, GFP/Mac1 double-positive flow. calls only. hit rate 2% among 2,300. AID 651706;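 active means share of green or green-and-red cells above 9 and 9% in run 1 or 4 and 3% in run 2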
# GFP autofluor: counter-screen for myeloid differentiation promoters: compound fluorescence. ER-HoxA9 myeloid progenitors, no estrogen, GFP autofluorescence flow cytometry; vehicle wells 0%, positive control 100%. fluorescence response, % (concentration not given with the values). hit rate 7.4% among 2,300. shares compounds with Myeloid diff 2. AID 651707;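 active means over 5% cells positive for green fluorescent reporter, or over 2% positive for both it and APC stain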;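 further: range taken on the double positive population between DMSO and positive control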
# sPLA2 confirm: human GIII-sPLA2 inhibition, confirmation | hit rate 34% among 2,000 | shares compounds with HGIII-sPLA2 inh | recombinant hGIII-sPLA2, BODIPY PC-A2 QFRET fluorescence | inhibition, % at 12.2 µM;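 active means mean inhibition across triplicates above the hit cutoff set in the earlier primary screen, cut at about 19% in these data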;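 further: 0% = enzyme with DMSO and 100% = DMSO wells lacking enzyme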
# BODIPY interf: 535nm fluorescence interference, HGIII-sPLA2 counter-screen | shares compounds with HGIII-sPLA2 inh | BODIPY FL product fluorescence interference, QFRET | inhibition, % at 12.2 µM | hit rate 8.5% among 2,000 | AID 743282;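 active means average inhibition above the solvent-only control mean plus 3 SD, cut at about 6% in these data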;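 further: 0% = DMSO with substrate plus product and 100% = DMSO with substrate alone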
# An asterisk follows results filed as active; i = inactive; ? = inconclusive; · = no result shown; + = active, no number.
SMILES,Myeloid diff 2,ABHD5 PLIN5 PPI,Rtt109 HAT inh,DAGLB inh,Cardio protect,HGIII-sPLA2 inh,Myeloid diff CP1,GFP autofluor,others
COC(=O)[C@]1(C)C[C@H]1[C@H](NP(=O)(c1ccccc1)c1ccccc1)c1ccccc1,i,-3.2,4.7,-0.8,8.1,-3.9,i,0.0,
Fc1ccccc1N1CCN(Cc2ccc3c(c2)OCO3)CC1,i,0.0,5.9,-10.9,-0.8,0.0,i,0.3,
O=c1[nH]c(=S)n(C2CC2)c(O)c1/C=N/Nc1cccc2ccccc12,i,0.4,45.4,13.7,9.8,6.7,i,2.1,
O=P(CN1CCN(c2ccccc2)CC1)(N1CCCCC1)N1CCCCC1,+,7.1,12.5,1.9,3.7,3.9,i,0.0,
O=C(O)CNC1c2ccccc2CSc2ccccc21 (stereo not given),i,1.5,·,·,-1.8,8.8,·,·,
CCc1cc2c(cc1-c1csc(C/C(N)=N/O)n1)C(C)(C)CCC2(C)C,+,-7.5,·,-1.7,-6.7,-29.6,i,2.5,
O=C(C[N+]12CCC(CC1)C(O)C2)c1ccc(Br)cc1 (stereo not given),i,-5.3,6.2,-2.0,10.9,1.9,·,·,
CC(N)Cc1c[nH]c2c1ccc1ccccc12 (stereo not given),i,6.1,7.0,-0.5,11.2,1.5,i,1.1,
O=C(O)CCCc1ccc(N(CCCl)CCCl)cc1,i,-1.4,7.1,0.3,-2.7,-1.1,·,·,
O=c1[nH]c2ccccc2n1C1CCN(C(c2cc3ccccc3o2)c2nnnn2Cc2ccccc2)CC1 (stereo not given),i,6.8,·,·,10.4,-20.4,·,·,
CCC(=NC(C)c1ccccc1)c1c(O)[nH]c(=O)[nH]c1=O (stereo not given),+,3.8,1.6,1.2,-0.2,-0.5,i,0.8,
CCCCn1c(NS(=O)(=O)c2ccccc2)c(C(=O)OCC)c2nc3ccccc3nc21,i,-25.2,-3.7,-21.5,-9.7,-23.7,·,·,
COC(=O)C1=C(c2c(C)noc2C)C[C@@H]2CC[C@H]1N2C(=O)N1CCOCC1,i,-9.0,-6.8,-0.9,2.8,3.3,·,·,
Cc1nn(Cc2ccccc2)c(Cl)c1C(=O)OC(C)C(=O)Nc1ccc(F)cc1Cl (stereo not given),i,2.4,3.1,-1.6,-15.1,5.2,i,1.1,
Cc1[nH]n(-c2ccccc2)c(=O)c1C(c1ccc([N+](=O)[O-])cc1)c1c(C)[nH]n(-c2ccccc2)c1=O,i,-40.5,16.9,18.9,-22.5,·,·,·,
O=C1NC(=O)N(Cc2ccccc2Cl)C(=O)/C1=C/N1CCOCC1,i,11.8,3.0,2.4,1.1,-10.5,i,0.8,
COC(=O)NC(=C(Cl)Cl)P(=O)(c1ccccc1)c1ccccc1,+,-0.9,-7.8,0.9,0.9,3.8,i,0.0,
CN(C)c1ccc(-[n+]2c(-c3ccccc3)cc(-c3ccccc3)cc2-c2ccccc2)cc1,?,26.4*,?,·,-15.4,22.2*,·,·,ABHD5 PLIN5 conf=6.5;HNF4 split-luc=3.3;sPLA2 confirm=27.2*;BODIPY interf=-37.4
CC(NC(C)(C)C)C(=O)c1cccc(Cl)c1 (stereo not given),i,0.6,-2.7,3.1,8.1,-1.0,·,·,
CCCCC(=O)N/N=C/c1c(O)n(C2CC2)c(=S)[nH]c1=O,i,-0.7,-5.5,-0.1,1.6,-1.7,·,·,
CN(c1ccc(O)cc1)c1ccc([N+](=O)[O-])c2nonc12,+,20.0,·,24.7,2.5,9.2,i,4.4,
CN(CCOc1ccc(C=C2C(=O)NC(=O)NC2=O)cc1)c1ccccn1,i,5.6,1.6,-1.8,8.6,5.3,i,0.0,
CC(C)(O)C1C2OC(=O)C1C1(O)CC3OC34C(=O)OC2C14C (stereo not given),?,-3.5,0.6,-1.4,-12.5,2.9,·,·,
CCN(CC)C(=O)c1ccc(NC(=O)c2cccc(S(=O)(=O)N3CCN(Cc4ccccc4)CC3)c2)cc1,i,6.6,18.9,-2.2,-15.5,14.2,i,1.3,
Cc1ccc2c(c1)C1CN(C)CCC1N2C(=O)c1cccs1 (stereo not given),i,-1.7,-0.8,0.1,-11.1,4.5,·,·,
SMILES,Myeloid diff 2,ABHD5 PLIN5 PPI,Rtt109 HAT inh,DAGLB inh,Cardio protect,HGIII-sPLA2 inh,Myeloid diff CP1,GFP autofluor,others
CN1C(=O)C(=Cc2sc(=O)n(-c3ccccc3)c2N2CCCCC2)C(=O)N(C)C1=O,i,-1.2,-3.1,2.8,6.7,6.1,·,·,
Cc1cccc(-n2c(O)c(/C=C/C=Nc3ccccc3)c(=O)[nH]c2=O)c1,i,2.2,-26.3,-32.0,4.7,-41.0,·,·,
Cc1[nH]c2ccccc2c1CCN,i,6.1,-4.0,-0.3,1.1,-2.3,·,·,
CCOP(=S)(OCC)c1ccc(N(C)C)cc1,+,0.9,1.3,-2.4,0.7,2.9,i,0.0,
c1ccc2c(c1)CN(Cc1ccc3c(c1)OCO3)Cc1cnnn1-2,i,-6.1,·,1.7,2.4,9.2,·,·,
Cc1cc(NC(=O)COC(=O)c2c(C)nn(Cc3ccccc3)c2Cl)no1,i,-3.0,-10.4,-2.9,6.4,-11.3,+,0.3,
C[C@]12CCC(=O)C=C1CCC1C2CC[C@@]2(C)C1CC[C@@]2(O)CC#N (stereo not given in full),+,-6.3,-3.7,0.1,11.6,·,i,0.2,
c1cnc(OCCN2CC2)cn1,i,4.2,-1.6,-2.4,5.9,12.6,·,·,
CCOC(=O)C1CCN(C(C)C(=O)c2c(C)[nH]c3cc(C)ccc23)CC1 (stereo not given),i,-0.7,2.1,1.1,1.7,-2.0,·,·,
CCC(C)c1cnc(CC(C)C)c(=O)n1O (stereo not given),i,1.0,·,·,3.0,-0.9,·,·,
